# Measurements from PubChem BioAssay (NCI).
# The panel holds about 83,000 compounds, 20% with a hit somewhere; the sample as a whole holds those more often.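 Treatment: one concentration, 48 hours, 96-well format. Scoring: percent growth, with anything below 10 considered active.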 Unmarked numbers belong to inactive results. Active and inactive are the calls of the source.
# Assays:
# Assay in all cases: NCI-60 one-dose screen, 48 h (100 = growth as untreated, 0 = no growth, -100 = all killed)
# Conditions in all cases: 10 µM unless noted
# SK-MEL-2 melanoma = tested on: SK-MEL-2 melanoma
# EKVX NSCLC = tested on: EKVX NSCLC
# SN12C renal = tested on: SN12C renal
# UO-31 renal = tested on: UO-31 renal
# TK-10 renal = tested on: TK-10 renal
# ACHN renal = tested on: ACHN renal
# CAKI-1 renal = tested on: CAKI-1 renal
# A498 renal = tested on: A498 renal
# CCRF-CEM leukemia = tested on: CCRF-CEM leukemia
# MOLT-4 leukemia = tested on: MOLT-4 leukemia
# RPMI-8226 leukemia = tested on: RPMI-8226 leukemia
# OVCAR-8 ovarian = tested on: OVCAR-8 ovarian
# OVCAR-5 ovarian = tested on: OVCAR-5 ovarian
# OVCAR-4 ovarian = tested on: OVCAR-4 ovarian
# IGROV1 ovarian = tested on: IGROV1 ovarian
# OVCAR-3 ovarian = tested on: OVCAR-3 ovarian
# HS 578T breast = tested on: HS 578T breast
# NCI/ADR-RES ovarian = tested on: NCI/ADR-RES ovarian
# SK-OV-3 ovarian = tested on: SK-OV-3 ovarian
Structure (SMILES),growth (SK-MEL-2 melanoma),growth (EKVX NSCLC),growth (SN12C renal),growth (UO-31 renal),growth (TK-10 renal),growth (ACHN renal),growth (CAKI-1 renal),growth (A498 renal),growth (CCRF-CEM leukemia),growth (MOLT-4 leukemia),growth (RPMI-8226 leukemia),growth (OVCAR-8 ovarian),growth (OVCAR-5 ovarian),growth (OVCAR-4 ovarian),growth (IGROV1 ovarian),growth (OVCAR-3 ovarian),growth (HS 578T breast),growth (NCI/ADR-RES ovarian),growth (SK-OV-3 ovarian)
Cc1ccc2nc(C)c(-c3nnc(SCc4ccc(C#N)cc4)o3)n2c1,101%,83.8%,92.9%,67%,120%,88.4%,85.3%,72%,117%,101%,93.6%,108%,107%,95.8%,89.5%,109%,93.2%,90.6%,
Cn1c(I)c(C#C[Si](C)(C)C)c(=O)n(C(=O)c2ccccc2)c1=O,81%,91.2%,51%,-78.4% (active),43.6%,11.5%,40.9%,105%,-57.5% (active),-69.9% (active),-9.86% (active),-20.6% (active),60.9%,39.5%,,14.2%,41%,88.1%,101%
COc1ccc2c(c1)C(=O)/C(=C/c1cccc(OCC(=O)Nc3nc(C)c(C)s3)c1)O2,59.9%,-45.3% (active),3.1% (active),-79.1% (active),-14.3% (active),-56.5% (active),-81.5% (active),97.2%,-69.6% (active),-65.4% (active),-63.3% (active),4.69% (active),-77.3% (active),-66.7% (active),,-58.9% (active),5.38% (active),-59% (active),46.1%
CCCc1cc2c(=O)c(C(=O)OC)c[nH]c2cc1N(CC)CC,93.9%,106%,94.7%,82.6%,101%,92.7%,94.9%,107%,88.2%,98.2%,82.5%,102%,88.8%,101%,,95.3%,123%,99%,100%
CCOC(=O)C/C(C)=N\NC(=O)c1ccncc1,120%,89.6%,99.9%,101%,95.8%,103%,52.4%,96.8%,99.7%,93.9%,90%,99.2%,98.3%,98.2%,,105%,115%,98%,101%
COc1ccc2c(c1)C(=O)/C(=C/c1ccc(OCC(=O)Nc3nccs3)cc1)O2,112%,32.7%,48.2%,-80.8% (active),93.9%,49%,-78.4% (active),99.7%,-73.8% (active),-72.9% (active),-53.8% (active),19.1%,-31.5% (active),48.3%,,-24.4% (active),56.2%,56.9%,37.9%
CC1=C([Se]CC(OC(=O)[C@@H](CO)NC(=O)OC(C)(C)C)C(=O)NC(C)(C)C)C(=O)c2ccccc2C1=O (some centres not stated),-79.1% (active),-56% (active),-100% (active),-100% (active),-100% (active),-100% (active),-73.2% (active),7.64% (active),-29% (active),-31.6% (active),-33.7% (active),-84.9% (active),-100% (active),,-100% (active),-100% (active),-37.1% (active),-94.7% (active),-100% (active)
COc1ccc(-c2nc3sccn3c2-c2cc(-c3cc(OC)c(OC)c(OC)c3)on2)cc1,142%,98.9%,105%,-60.9% (active),162%,98.7%,127%,74.4%,34.6%,40.3%,41.5%,94.6%,124%,84.4%,,76%,92.5%,87.5%,92.2%
O=C1Nc2ccc(F)cc2C12Nc1cc(Cl)ccc1S2 (configuration not stated),157%,89.2%,97.9%,80.4%,188%,99.8%,55.2%,89.2%,76.4%,74.5%,32.9%,96.9%,121%,77.9%,,82.8%,94.4%,93.4%,83.8%
